Assay outcomes deposited in PubChem by National Center for Advancing Translational Sciences (NCATS).
hNpr1 antagonist: Natriuretic polypeptide receptor (hNpr1) antagonism - Primary qHTS; Potency, µM (top dose mostly 46.3 µM), for the others: top-dose activity change, negative = inhibition, hits mostly inhibitors; actives 1.6% (n = 76,000); AID 1347048, 2019; Atrial natriuretic peptide receptor 1 (Homo sapiens), P16066; HEK293 hNpr1 GloSensor cGMP, ANP-stimulated luminescence; calls by dose curve; further: nearly all actives have a fitted effect of over 60% in size
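HEK293 cells stably expressing human Npr1 and cGMP GloSensor pGS-40F, loaded 2 h with 2% GloSensor reagent, given compound 30 min at room temperature. Luminescence read before and 20 min after 0.1 nM hNppA.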
NIH3T3 tox: Cytotoxic Profiling in NIH 3T3 Cell Line of Diverse Libraries Using Quantitative High-Throughput Screening. NIH 3T3 viability, CellTiter-Glo ATP luminescence, 48-72 h. Potency, µM (titrated, usually from 96.7 µM), for the others: at the highest dose activity change, negative = cytotoxicity, usual class: inhibitors. actives 4.3% (n = 94,000). AID 1345082, 2018; further: nearly all actives have a fitted effect of over 55% in size
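First NIH 3T3 cells are plated at 400 cells/well; next compound is pinned in; then plates incubate 48 or 72 hr at 37 °C; finally CellTiter-Glo is added and luminescence read after 10 min.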
HEK cytotox: Cytotoxic Profiling in HEK 293 Cell Line of Diverse Libraries Using Quantitative High-Throughput Screening. Potency, µM (doses to about 115 µM), without a hit: at the highest dose activity change, negative = cytotoxicity, actives largely listed as inhibitors. actives 6.6% (n = 94,000). HEK 293 viability, ATP luminescence (CellTiter-Glo), 48-72 h; further: nearly all actives have a fitted effect of over 60% in size
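HEK 293 cells seeded at 250 cells/well were exposed to compound for 48 or 72 hr at 37 degree Celsius. Viability taken as ATP content by CellTiter-Glo luminescence.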
Luciferase inh: Firefly luciferase inhibition profiling of diverse chemical library using quantitative high-throughput screening | Luciferin 4-monooxygenase (Photinus pyralis), P08659 | purified P. pyralis luciferase, luminescence, biochemical | Potency, µM (doses to about 115 µM), most hits filed as inhibitors | actives 2.5% (n = 76,000) | AID 1347043, 2019; further: nearly all actives have a fitted effect of over 65% in size
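Purified 10nM P. pyralis luciferase with 10uM D-luciferin and 10uM ATP in 50mM Tris acetate pH 7.5, 10mM Mg acetate, 0.01% Tween-20, 0.05% BSA. qHTS titration; luminescence read by CCD imager.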
GPT2 inhibitor: Primary qHTS assay for inhibitors of Glutamate pyruvate transaminase 2 (GPT2). Alanine aminotransferase 2 (Homo sapiens), Q8TD30. Recombinant GPT2, coupled pyruvate oxidase/HRP Amplex Red fluorescence. Potency, µM (titrated, usually from 57.7 µM), inactives show at the highest dose activity change, negative = inhibition, actives largely listed as inhibitors. actives 0.25% (n = 100,000); further: nearly all actives have a fitted effect of over 60% in size
Target sequence (Q8TD30 whole entry, looked up): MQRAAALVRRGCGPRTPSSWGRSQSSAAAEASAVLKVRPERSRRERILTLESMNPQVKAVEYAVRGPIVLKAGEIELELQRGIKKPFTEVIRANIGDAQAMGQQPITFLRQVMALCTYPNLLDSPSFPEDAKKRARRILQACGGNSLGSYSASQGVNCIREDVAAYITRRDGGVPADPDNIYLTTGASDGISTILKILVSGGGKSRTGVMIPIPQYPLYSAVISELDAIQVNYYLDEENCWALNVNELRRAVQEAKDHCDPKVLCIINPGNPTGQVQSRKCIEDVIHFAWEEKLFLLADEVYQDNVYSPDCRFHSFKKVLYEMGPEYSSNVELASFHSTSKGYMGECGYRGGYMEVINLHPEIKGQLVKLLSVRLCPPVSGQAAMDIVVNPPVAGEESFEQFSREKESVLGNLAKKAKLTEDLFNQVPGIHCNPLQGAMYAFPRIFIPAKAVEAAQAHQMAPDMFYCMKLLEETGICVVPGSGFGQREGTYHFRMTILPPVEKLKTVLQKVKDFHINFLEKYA
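Inhibition is scored from Amplex Red fluorescence generated when pyruvate oxidase and HRP act on pyruvate released by GPT2. Reactions contain 10ng/uL enzyme, 250uM a-KG and 2mM L-alanine and run 30 min at room temperature.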
* marks the source's active call; other numbers are inactive results; i = inactive; ? = inconclusive; . = not tested or not shown; ! = repeats disagree; [ ] = dose if it differs, or a comment. A selection: hits, their analogues and other compounds. The true share with any hit is near 10%. Unless noted, the call rests on the fitted dose curve; in most records, active means well fitted curve in the direction sought with a large enough effect; inconclusive means small, poorly fitted or top-dose-only effect, or another doubt; inactive means no such curve, though single readings can be large; an effect the other way counts as inactive or inconclusive. On the % scale 0 is the no-effect control and ±100 the full control effect; potency means the concentration at half of the fitted maximal effect.

SMILES | hNpr1 antagonist | NIH3T3 tox | HEK cytotox | Luciferase inh | GPT2 inhibitor
O=C(c1cn[nH]c1-c1ccc(F)cc1)N1CCC(OCCOc2ccccc2)CC1 | . | ? | 50.1µM* | . | 4.0%
COc1ccc(C2(C(=O)NCc3ccc(C(F)(F)F)cc3)CCOCC2)cc1 | . | -23.8% | ? | . | .
O=C(NCCc1ccc(Cl)cc1)c1nc(-c2cccnc2)c2ccccn12 | -3.1% | 39.8µM* | 31.6µM* | i | -15.2%
C#CCNC(=O)C1CCN(c2nccc(Nc3ccc(C)cc3)n2)CC1 | . | ? | 50.1µM* | . | i
c1ccc(CN(Cc2ccccn2)[C@H]2C[C@H]3CCOC[C@@]3(c3ccccc3)C2)cc1 | . | ? | 50.1µM* | . | .
CC(C)c1ccc(S(=O)(=O)N2CCCC2Cc2noc(Cc3ccccc3)n2)cc1 (stereo not drawn) | . | ? | 25.1µM* | . | i
COc1ccc(-c2cc(N3CCN(C(=O)c4cc5ccccc5[nH]4)CC3)n[nH]2)cc1 | -27.6% | 20µM* | 28.2µM* | ? | i
COc1cc(OC)cc(C(=O)NC2CCN(c3cc(-c4cccs4)[nH]n3)C2)c1 (stereo not drawn) | -24.1% | ? | ? | i | ?
CN1CC(=O)N(C2CCCNC2)Cc2c1ncnc2N1CCN(c2ncccn2)CC1 (stereo not drawn) | . | 4.2% | i | . | -16.6%
Cc1cc(F)ccc1OC1CN(CCC(C)C)C1 | 4.6%[70.6 µM] | 1.7%[138 µM] | i | i | i
Cc1nnc2ccc(N3CCCC(NC(=O)c4ccc(F)cc4)C3)nn12 (stereo not drawn) | . | ? | -24.2% | . | .
O=C(N[C@H]1CCN2C(=O)c3cc(-c4ccccc4F)ccc3NC(=O)[C@@H]2C1)c1ccc(F)c(Cl)c1 | ? | 10µM* | 10µM* | i | i
Cc1ccc(NC(=O)N2CCC(c3cc(-c4cccc(C)c4)n[nH]3)CC2)cc1 | -19.0% | ? | ? | i | i
Cn1c(CNC(=O)CCC[C@@H]2[C@H]3CCCN4CCC[C@@H](CN2Cc2ccccc2)[C@@H]34)nc2ccccc21 | 0.6% | ? | ? | i | i
CCN(CC)Cc1cnc2c(C(=O)NCc3cnn4cccnc34)cnn2c1 | 0.0% | -16.1% | -2.4% | i | i
Cc1ccc(-c2cccc(CN3CCCC3C(=O)NCc3ccccc3Cl)c2)cc1Cl (stereo not drawn) | . | ? | 44.7µM* | . | .
CN(C(=O)Cc1ccc(F)cc1)C1CCCc2ccccc21 (stereo not drawn) | 0.0%[70.6 µM] | -24.4%[138 µM] | 100µM* | i | i
Cn1nc(C(=O)N2CCn3nc(Cc4ccccc4)cc3C2)ccc1=O | -1.4% | -30.4% | -19.5% | i | -11.7%
O=C(c1ccc(N2CC3CC(C2)[C@H]2CCCC(=O)N2C3)nc1)N1CCN(C2CCCCC2)CC1 (stereo partly drawn) | -2.0% | 3.3% | -7.9% | i | i
O=C(Nc1ccccc1)c1ccc(-c2cccc3c2CCNC3)o1 | -23.9% | 44.7µM* | ? | i | -15.6%
Cc1noc(C)c1Cc1ccc(C(=O)N2CCC(C)(c3noc(-c4ccccn4)n3)CC2)o1 | -29.6% | ? | 44.7µM* | i | i
O=C(c1ccc(F)c(F)c1)N1CCCC(n2cc(-c3nc(-c4ccccc4)no3)nn2)C1 (stereo not drawn) | 11.2µM* | ? | 44.7µM* | ? | -9.6%
CCn1nc(C)c(-c2cc(C(=O)NCCc3noc(-c4ccccc4)n3)no2)c1C | 0.0% | ? | 50.1µM* | ? | i
COc1ccc(Cn2c(C3CCN(C(=O)c4ccc(Cl)cc4)CC3)n[nH]c2=O)cc1 | -3.7% | -12.7% | -0.7% | i | 0.7%
COc1ccc(-c2nnc(C[C@@H]3C[C@@H](C(C)C)[C@H](CNC(=O)c4cnccn4)C=C3C)o2)cc1 | 1.8% | -6.3% | ? | i | 1.4%
SMILES | hNpr1 antagonist | NIH3T3 tox | HEK cytotox | Luciferase inh | GPT2 inhibitor
COc1ccc(Nc2ccnc(N3CCC(NC(=O)c4ccc(OC)cc4)CC3)n2)cc1 | . | ? | ? | . | -14.7%
COc1ccc(C(=O)N[C@@H]2CN(Cc3ccccc3)C[C@H]2CO)cn1 | 4.0% | ? | 28.2µM* | i | i
C[C@@H]1O[C@@H](O[C@H]2[C@H](OC(=O)[C@]34CCC(C)(C)C[C@H]3C3=CCC5[C@@]6(C)C[C@H](O)[C@H](O[C@@H]7O[C@H](CO)[C@@H](O[C@@H]8O[C@H](CO)[C@@H](O)[C@H](O)[C@H]8O)[C@H](O)[C@H]7O)[C@@](C)(CO)C6[C@H](O)C[C@@]5(C)[C@]3(C)C[C@H]4O)OC[C@H](O)[C@@H]2O)[C@H](O)[C@H](O)[C@H]1O[C@@H]1OC[C@@H](O)[C@H](O[C@@H]2OC[C@](O)(CO)[C@H]2O)[C@H]1O (stereo partly drawn) | . | . | . | . | i[11.5 µM]
O=C(NC1CCN(Cc2ccc(-c3ccsc3)cc2)C1)c1ccc(C(F)(F)F)cc1 (stereo not drawn) | . | -28.6% | -30.3% | . | i
Fc1ccccc1-c1noc(-c2ncn3c2COC(c2ccccc2Cl)C3)n1 (stereo not drawn) | -11.9% | ? | ? | 15.8µM* | -1.3%
O=C(COc1ccccc1)N1CCC2(CC1)CN(Cc1ccccc1)CC2CO (stereo not drawn) | -23.8% | ? | ? | i | i
O=C(c1ccc(N2CCC(CO)C2)nc1)N1CCC(Oc2cccnc2)CC1 (stereo not drawn) | -0.6% | -4.9% | -24.7% | i | -9.0%
O=C(Nc1ccccc1)N[C@H]1CO[C@H]2[C@@H]1OC[C@H]2OC(=O)Nc1ccc(Oc2ccccc2)cc1 | 7.94µM* | ? | ? | ? | 0.4%
O=C1[C@H]2CN(Cc3cc(Cl)ccc3F)C[C@H]2C(=O)N1CCN1CCc2ccccc2C1 | 5.7% | ? | ? | i | i
COc1ccc(C2(C(=O)NCC(=O)N3CCCCCCNC(=O)CC3c3ccccc3)CC2)cc1 (stereo not drawn) | 2.8% | -8.1% | -32.4% | i | 2.3%
COCc1nc2nccc(-c3ccc4c(c3)OCCCO4)n2n1 | -7.4% | -0.1% | -2.8% | i | -8.3%
COc1cccc([S+](=O)([O-])NC[C@@H]2CC[C@H]3C[C@@H]2C3(C)C)c1 | 8.5%[70.6 µM] | ? | 100µM* | i | -10.1%[88.5 µM]
N#Cc1ccc(C(=O)N2CCCN(Cc3ccncc3)C(c3ccccc3)CC(=O)NCC2)cc1 (stereo not drawn) | -4.7% | -10.5% | -11.6% | i | 3.1%
CN1CCN(c2cc(=O)c3ccnc(-c4ccccc4O)c3o2)CC1 | -7.0%[70.6 µM] | 22.4µM* | -5.5%[172 µM] | i | 1.5%[88.5 µM]
CC1=C[C@@H](CN2CCN(C)CC2)[C@H](C(C)C)C[C@H]1Cc1nnc(-c2ccccc2F)o1 | 0.9%[70.6 µM] | ? | 44.7µM* | i | -3.3%[88.5 µM]
